Assay outcomes as filed in PubChem.
PP5 primary – blocks human protein phosphatase 5 activity | 0.18% of 320,000 active | purified PP5c, OMFP substrate fluorescence | P53041 | AID 1987 | inhibition, % at 6.7 µM;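 active = inhibition above the campaign's mean inhibition across all tested compounds plus 3 SD, cut at about 9.5% in these data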;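 note: 0% = DMSO only and 100% = 100 µM cantharidin control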
Target sequence (P53041 whole entry, looked up): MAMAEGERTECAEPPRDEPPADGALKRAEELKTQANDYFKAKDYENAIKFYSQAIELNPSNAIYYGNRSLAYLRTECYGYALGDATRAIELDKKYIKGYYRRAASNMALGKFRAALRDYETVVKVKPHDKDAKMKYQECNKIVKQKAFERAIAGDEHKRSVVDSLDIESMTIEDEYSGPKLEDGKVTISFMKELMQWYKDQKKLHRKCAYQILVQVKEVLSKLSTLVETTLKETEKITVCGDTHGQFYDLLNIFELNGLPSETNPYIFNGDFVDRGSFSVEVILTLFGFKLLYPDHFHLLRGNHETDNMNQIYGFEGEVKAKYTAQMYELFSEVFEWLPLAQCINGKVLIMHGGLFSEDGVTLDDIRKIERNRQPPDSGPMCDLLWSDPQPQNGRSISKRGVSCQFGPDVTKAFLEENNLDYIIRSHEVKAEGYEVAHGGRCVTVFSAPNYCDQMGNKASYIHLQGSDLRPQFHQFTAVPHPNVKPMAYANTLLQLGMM
pPAFAH inh – inhibitors of human plasma PAF acetylhydrolase (pPAFAH); inhibition, % at 3.39 µM; recombinant pPAFAH, FP-rhodamine probe fluorescence polarization; 1.5% of 330,000 active; Q13093; AID 463082;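 active = inhibition above the mean inhibition across the screen plus 3 SD, cut at about 25% in these data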;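 note: inhibitors block binding of the rhodamine activity-based probe so polarization drops; 0% = enzyme with DMSO and 100% = wells lacking pPAFAH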
PAFAH1B2 FP inh – PAFAH1B2 (human) inhibition. inhibition, % at 3.39 µM. 1.2% of 340,000 active. recombinant PAFAH1B2, FP-rhodamine activity probe, fluorescence polarization. AID 492953. P68402;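 active = inhibition above the mean of all tested compounds plus 3 SD, cut at about 24% in these data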;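 note: 0% = enzyme with DMSO and 100% = wells lacking PAFAH1B2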
CTSL1 counter – counter-screen for PFM18AAP inhibitors: inhibitors of F. hepatica cathepsin L1 | recombinant F. hepatica cathepsin L1, Z-Leu-Arg-MCA fluorescence | inhibition, % at 5.96 µM | 0.49% of 300,000 active;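 active = inhibition above the mean of all tested compounds plus 3 SD, set per screening campaign, cut at about 17% in these data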;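 note: 0% = plate median of test compound wells and 100% = 1 µM Z-Phe-Ala-diazomethylketone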
PAFAH2 FP inh – PAFAH2 (human) inhibition; recombinant PAFAH2, FP-rhodamine activity probe, fluorescence polarization; Q99487; inhibition, % at 3.39 µM; 0.99% of 340,000 active;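 active = inhibition above the mean over all tested compounds plus 3 SD, cut at about 30% in these data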;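 note: inhibitors block probe labeling of enzyme so polarization drops; 0% = enzyme with DMSO and 100% = wells lacking PAFAH2 protein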
PAFAH1B3 inh – inhibitors of human PAFAH1B3. Q15102. recombinant PAFAH1B3, FP-rhodamine probe, fluorescence polarization. inhibition, % at 3.39 µM. 0.28% of 340,000 active;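 active = inhibition above the screen-wide average of all tested compounds plus 3 SD, cut at about 25% in these data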;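 note: 0% = enzyme with DMSO only and 100% = wells lacking PAFAH1B3 protein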
PP5 conf – PP5 (human) inhibition, confirmation; shares compounds with PP5 primary; Purified PP5, fluorogenic phosphatase substrate, fluorescence; inhibition, % at 6.7 µM; 22% of 460 active; AID 2331; in the data active = inhibition above about 9.5%
PP1 inh counter – PP1 phosphatase inhibition, counter-screen for PP5 inhibitors | shares compounds with PP5 primary | PP1 enzyme, fluorescent phosphatase substrate | inhibition, % at 6.7 µM | 4% of 460 active | AID 2355; in the data active = inhibition above about 16%
Numbers without * were called inactive; · = no result shown. Rows were chosen to be rich in hits. Some 3% of all compounds tested hit in one or more screens of this group.

SMILES | PP5 primary | pPAFAH inh | PAFAH1B2 FP inh | CTSL1 counter | PAFAH2 FP inh | PAFAH1B3 inh | PP5 conf | PP1 inh counter
COCCn1c(N)c(C(=O)NCc2cccs2)c2nc3ccccc3nc21 | 11* | 17 | 4 | -2 | 7 | 21 | 5 | 4
O=C(NNC(=O)c1ccc[nH]1)Nc1cc(Cl)cc(Cl)c1 | 16* | -2 | · | 3 | · | · | -3 | -8
Cc1ccc(NC(=O)c2ccccc2F)cc1S(=O)(=O)N1CCCCCC1 | 11* | -2 | 0 | -8 | 6 | -1 | 0 | -1
CN(CC(=O)NC1CCN(Cc2ccccc2)CC1)S(=O)(=O)c1ccc2c(c1)c(=O)n(C)c(=O)n2C | -2 | 7 | 0 | 1 | 0 | 4 | · | ·
CC(C)Oc1cc(NC(=O)CS(=O)CC(=O)Nc2cccc(C(F)(F)F)c2)c(Cl)cc1Cl (configuration not stated) | 13* | -6 | 1 | 1 | -22 | -20 | 5 | 5
O=C(c1ccc(C(F)(F)F)cc1)c1c[nH]c(C(=O)NCCCn2ccnc2)c1 | 12* | 0 | 9 | 0 | -1 | 6 | -2 | -3
CC(C)c1ccc(C(=O)NNC(=O)C2C3CCC(C3)C2C(=O)O)cc1 (configuration not stated) | 2 | 4 | · | -1 | · | · | · | ·
CCC(=O)Nc1cccc(NC(=O)CSc2nnc(-c3ccc(NS(C)(=O)=O)cc3)n2CC)c1 | 9.7* | 4 | 2 | -1 | -2 | 4 | -4 | -5
Cc1ccc(-c2ccc(/C=N\n3cnnc3)o2)c(Br)c1 | 11* | 7 | 5 | 1 | 1 | 14 | -3 | -2
CCCSc1nsc(NC(=O)Nc2ccc(F)cc2F)n1 | 10* | -3 | -2 | -3 | -4 | -1 | -2 | 1
CCNc1nc(CN2CCOCC2)nc2sc3c(c12)CCC3 | 1 | -1 | 2 | 4 | 12 | 0 | · | ·
O=C(COC(=O)c1ccc(S(=O)(=O)N2CCCCC2)cc1)NCc1ccc(F)cc1 | · | · | 0 | · | 1 | -15 | · | ·
COc1ccc(OC)c2sc(N(CCN(C)C)C(=O)c3cc(Cl)sc3Cl)nc12 | 11* | -1 | 8 | 0 | -8 | 3 | 0 | 0
O=C1C(Cl)=C(N2CCN(c3ccccc3[N+](=O)[O-])CC2)C(=O)c2ccccc21 | 14* | 16 | 28* | 9 | 40* | 49* | 24* | 5
CC(C)(C)c1ccc(S(=O)(=O)N2CCN(C(=O)C3CCC3)CC2)cc1 | -1 | 0 | 3 | -1 | 1 | 4 | · | ·
O=C(NCCN1CCCCC1)c1ccc(Oc2cc(Cl)cc(Cl)c2)o1 | 0 | 6 | · | -2 | · | · | · | ·
CCCc1cc2c(cc1NS(=O)(=O)c1ccc(CCNC(C)=O)cc1)OCO2 | 11* | -5 | 5 | 2 | 9 | 10 | -5 | -5
CCN(CC(=O)Nc1ccc(NC(C)=O)cc1)CC(=O)Nc1cccc(Cl)c1 | 9.8* | 3 | -1 | -2 | 1 | -6 | -3 | -2
CSc1c(CN2CCN(C)CC2)c2ccccc2n1C | -1 | -7 | · | 4 | · | · | · | ·
COc1ccccc1CCNC(=O)c1nccnc1C(=O)O | 0 | 2 | 7 | 0 | -5 | 5 | · | ·
CC(C)(C)c1ccc(C(=O)NC(=O)COC(=O)c2ccc(Br)o2)cc1 | · | 3 | 2 | · | 3 | -6 | · | ·
O=C(N/N=C1\CCCc2ccccc21)C(O)c1ccccc1 (configuration not stated) | -1 | 5 | 4 | 4 | -4 | 2 | · | ·
COc1cc(CN2CC(=O)N(c3cc(Cl)ccc3C)C2=S)cc(OC)c1OC | 0 | 1 | 4 | 2 | 0 | 4 | · | ·
CNC(=O)COC(=O)c1ccc(-c2nc3ccccc3s2)s1 | 0 | 8 | 4 | -2 | 3 | -4 | · | ·
CC(C)C[C@H]1CN=C(Nc2ccccc2)N1CCCCc1ccccc1 | 46* | 1 | 2 | -4 | 1 | 7 | -4 | -7
SMILES | PP5 primary | pPAFAH inh | PAFAH1B2 FP inh | CTSL1 counter | PAFAH2 FP inh | PAFAH1B3 inh | PP5 conf | PP1 inh counter
O=c1c2ccc(Cl)cc2[nH]c(=S)n1Cc1cccnc1 | 11* | -6 | 0 | -2 | -2 | 8 | -4 | -3
COc1ccc(C(=O)c2coc(-c3ccccc3C(=O)O)c2C(=O)O)cc1 | 1 | 1 | 2 | 0 | 6 | 3 | · | ·
COCCn1c(N)c(C(=O)NCC2CCCO2)c2nc3ccccc3nc21 (configuration not stated) | 13* | 10 | 4 | 13 | -2 | 6 | 15* | -4
O=C1OCCC1Sc1nnc(-c2cccc(Br)c2)o1 (configuration not stated) | 12* | 4 | 1 | 0 | -2 | -6 | -3 | -3
COc1ccc(NS(=O)(=O)N2CCOCC2)cc1 | 2 | 3 | -2 | 3 | 0 | 6 | · | ·
COc1ccc(CNC(=O)CN2C(=O)NC(Cc3ccccc3)(c3ccccc3)C2=O)cc1OC (configuration not stated) | -1 | 1 | 8 | · | -4 | -4 | · | ·
Cc1sc(NC(=O)CSc2n[nH]c(N)n2)c(C#N)c1C | · | · | 1 | · | 9 | -3 | · | ·
CCOC(=O)c1c(C)[nH]c(C)c1C(=O)COC(=O)/C=C/c1cccc(C(F)(F)F)c1 | 11* | -1 | 0 | -2 | -5 | 13 | 8 | 9
O=C(CN1C(=O)NC(c2ccccc2)(c2ccccc2)C1=O)Nc1cccnc1Cl | 12* | 3 | 3 | 2 | 0 | 12 | -5 | -4
Cc1ccc(NC(=O)COC(=O)c2cccc3c2C(=O)c2ccccc2C3=O)c(C)c1 | 3 | 6 | 4 | 8 | 10 | 5 | · | ·
CSc1ccc(C2Nc3cccc4cccc(c34)N2)cc1 | 2 | 0 | 1 | -4 | 0 | 14 | · | ·
COC(=O)[C@@H](c1ccccc1)N(C)S(=O)(=O)c1cccc(S(=O)(=O)N(C)[C@@H](C(=O)OC)c2ccccc2)c1 | 1 | 4 | 2 | 4 | -2 | 5 | · | ·
CCNCc1cc(Br)c(OCC(=O)Nc2ccccc2)c(OC)c1 | 9.9* | 4 | 0 | 3 | 0 | 4 | 0 | -3
CC1(C)C=Cc2c(ccc3c2OC[C@H](c2ccc(O)cc2O)C3)O1 | 9.6* | -4 | 6 | · | 15 | 13 | 8 | 5
N#Cc1c(NC(=O)CN2CCOCC2)oc(-c2ccccc2)c1-c1ccccc1 | 1 | 1 | 13 | -2 | -3 | 1 | · | ·
